Holding throughout (assay): DAPPL (digital affinity profiling via proximity ligation, sequencing); 10 mM Tris-HCl pH 7.5, 50 mM NaCl, 1 mM DTT, 4% glycerol, room temperature, 30 min; GST-TFs on glutathione beads, 16-mer random dsDNA library, 0.1% formaldehyde crosslink after washing; high values mean tight binding
The target in one assay is T1, FEV (Homo sapiens, UniProt Q99581 1-238).
T1 sequence: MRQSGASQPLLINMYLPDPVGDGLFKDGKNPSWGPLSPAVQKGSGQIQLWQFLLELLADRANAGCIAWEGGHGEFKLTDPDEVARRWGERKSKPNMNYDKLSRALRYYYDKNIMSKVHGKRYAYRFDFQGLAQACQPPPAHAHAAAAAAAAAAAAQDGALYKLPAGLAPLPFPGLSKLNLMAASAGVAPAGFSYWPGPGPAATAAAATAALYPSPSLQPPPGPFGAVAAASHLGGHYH
The conditions noted are these: protein: recombinant; tags: N-terminal GST; dsDNA, one strand shown. A digest of the protocol: (§1)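 In yeast, human transcription factors were expressed with a GST fusion, then pulled down on glutathione beads and given DNA barcodes. Pooled with a tag-only sample, they were exposed to 200 nmole of a 16-mer random double-stranded DNA library (Tris/NaCl/DTT/glycerol buffer, room temperature, 30 min), washed, crosslinked with 0.1% formaldehyde, proximity-ligated using BsaI/T4 ligase for 1 h at 37 °C, PCR-amplified and read on an Illumina NextSeq500. Each hexamer's frequency of reads for a factor, divided by the matching frequency for the tag-only sample, gives the binding signal.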

For a further assay, the target named is ETV5 (Homo sapiens, UniProt P41161 1-510). The conditions noted are these: protein: recombinant; tags: N-terminal GST; dsDNA, one strand shown. A digest of the protocol:
as §1

The target in another assay is HSF1 (Homo sapiens, UniProt Q00613 1-529). The following applies: protein: recombinant; tags: N-terminal GST; chain copies: 3; dsDNA, one strand shown. A digest of the protocol: as §1
Another assay addresses T2, SPIC (Homo sapiens, UniProt Q8N5J4 1-248).
T2 sequence: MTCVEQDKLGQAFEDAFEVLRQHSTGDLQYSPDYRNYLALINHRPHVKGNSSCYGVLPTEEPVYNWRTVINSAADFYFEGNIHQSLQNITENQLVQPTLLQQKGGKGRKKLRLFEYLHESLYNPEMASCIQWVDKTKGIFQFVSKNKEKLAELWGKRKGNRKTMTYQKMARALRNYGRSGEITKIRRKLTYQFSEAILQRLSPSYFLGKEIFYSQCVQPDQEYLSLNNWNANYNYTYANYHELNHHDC
The conditions noted are these: protein: recombinant; tags: N-terminal GST; dsDNA, one strand shown. The method in brief: as §1

The target in the next assay is ELF4 (Homo sapiens, UniProt Q99607 1-663). The conditions noted are these: protein: recombinant; tags: N-terminal GST; dsDNA, one strand shown. The method in brief:
as §1

A further assay concerns the target T3, ELK4 (Homo sapiens, UniProt P28324-2 1-405).
T3 sequence: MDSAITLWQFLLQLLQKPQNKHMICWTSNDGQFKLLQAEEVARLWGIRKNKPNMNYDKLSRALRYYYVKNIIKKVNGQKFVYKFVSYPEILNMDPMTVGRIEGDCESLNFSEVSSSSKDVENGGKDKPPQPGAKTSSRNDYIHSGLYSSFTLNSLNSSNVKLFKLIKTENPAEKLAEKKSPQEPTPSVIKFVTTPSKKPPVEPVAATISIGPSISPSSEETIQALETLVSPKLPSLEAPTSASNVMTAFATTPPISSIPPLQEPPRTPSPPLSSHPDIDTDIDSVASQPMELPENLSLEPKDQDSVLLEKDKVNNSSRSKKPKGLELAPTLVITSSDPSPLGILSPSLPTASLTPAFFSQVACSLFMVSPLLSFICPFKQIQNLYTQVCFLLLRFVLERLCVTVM
The following applies: protein: recombinant; tags: N-terminal GST; dsDNA, one strand shown. The method in brief: as §1

Another assay deals with T4, ETV2 (Homo sapiens, UniProt O00321 1-342).
T4 sequence: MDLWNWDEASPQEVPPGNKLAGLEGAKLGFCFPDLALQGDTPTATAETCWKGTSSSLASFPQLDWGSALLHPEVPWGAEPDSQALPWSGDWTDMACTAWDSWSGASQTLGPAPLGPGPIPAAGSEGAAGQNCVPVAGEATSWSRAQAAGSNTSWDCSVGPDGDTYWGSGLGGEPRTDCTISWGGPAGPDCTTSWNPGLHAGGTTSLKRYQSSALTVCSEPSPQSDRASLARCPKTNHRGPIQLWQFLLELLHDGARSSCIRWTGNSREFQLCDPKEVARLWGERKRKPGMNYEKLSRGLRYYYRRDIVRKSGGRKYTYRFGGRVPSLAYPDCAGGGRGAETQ
The conditions noted are these: protein: recombinant; tags: N-terminal GST; dsDNA, one strand shown. The method in brief:
as §1

The target of the next assay is T5, ELF3 (Homo sapiens, UniProt P78545 1-371).
T5 sequence: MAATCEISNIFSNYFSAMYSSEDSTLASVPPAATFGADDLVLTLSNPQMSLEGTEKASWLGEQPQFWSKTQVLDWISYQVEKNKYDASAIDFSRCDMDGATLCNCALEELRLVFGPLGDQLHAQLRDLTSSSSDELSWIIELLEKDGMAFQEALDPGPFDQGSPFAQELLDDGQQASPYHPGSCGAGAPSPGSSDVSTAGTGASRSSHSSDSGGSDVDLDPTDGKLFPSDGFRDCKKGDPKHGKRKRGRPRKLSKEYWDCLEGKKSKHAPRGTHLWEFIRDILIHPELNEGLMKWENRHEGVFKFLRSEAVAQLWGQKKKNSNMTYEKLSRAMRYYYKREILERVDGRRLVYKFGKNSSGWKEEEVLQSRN
The conditions noted are these: protein: recombinant; tags: N-terminal GST; dsDNA, one strand shown. A digest of the protocol: as §1

The target in a further assay is CRX (Homo sapiens, UniProt O43186 1-299). The following applies: protein: recombinant; tags: N-terminal GST; dsDNA, one strand shown. The method in brief: as §1
In the next assay the target is ETV1 (Homo sapiens, UniProt P50549 1-477). The following applies: protein: recombinant; tags: N-terminal GST; dsDNA, one strand shown. A digest of the protocol:
as §1

The next assay deals with T6, ERF (Homo sapiens, UniProt P50548 1-548).
T6 sequence: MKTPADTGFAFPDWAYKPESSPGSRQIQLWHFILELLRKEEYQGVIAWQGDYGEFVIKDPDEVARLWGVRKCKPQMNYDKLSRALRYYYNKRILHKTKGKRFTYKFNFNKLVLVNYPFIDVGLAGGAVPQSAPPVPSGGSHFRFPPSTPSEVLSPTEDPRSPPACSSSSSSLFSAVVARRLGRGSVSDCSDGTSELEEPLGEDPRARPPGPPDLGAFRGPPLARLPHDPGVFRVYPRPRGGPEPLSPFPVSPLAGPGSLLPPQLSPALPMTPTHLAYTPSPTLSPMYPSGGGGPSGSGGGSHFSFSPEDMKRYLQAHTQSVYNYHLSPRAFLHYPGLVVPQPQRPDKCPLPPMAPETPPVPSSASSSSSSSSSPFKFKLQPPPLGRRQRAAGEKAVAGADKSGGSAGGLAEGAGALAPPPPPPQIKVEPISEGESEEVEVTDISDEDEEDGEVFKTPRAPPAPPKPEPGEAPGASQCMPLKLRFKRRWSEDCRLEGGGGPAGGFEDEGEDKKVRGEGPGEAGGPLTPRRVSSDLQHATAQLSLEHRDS
The conditions noted are these: protein: recombinant; tags: N-terminal GST; dsDNA, one strand shown. The method in brief:
as §1

The target of the next assay is T7, ETV3L (Homo sapiens, UniProt Q6ZN32 1-361).
T7 sequence: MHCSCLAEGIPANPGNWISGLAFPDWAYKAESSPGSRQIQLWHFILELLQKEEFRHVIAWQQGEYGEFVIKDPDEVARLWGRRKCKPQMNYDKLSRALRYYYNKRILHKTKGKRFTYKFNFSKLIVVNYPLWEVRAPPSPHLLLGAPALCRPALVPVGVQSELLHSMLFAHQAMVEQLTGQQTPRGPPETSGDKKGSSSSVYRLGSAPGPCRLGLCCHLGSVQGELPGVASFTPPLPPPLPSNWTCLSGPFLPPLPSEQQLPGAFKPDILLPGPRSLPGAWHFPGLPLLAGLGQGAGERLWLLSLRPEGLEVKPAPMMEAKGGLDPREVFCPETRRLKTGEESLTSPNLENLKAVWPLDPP
The conditions noted are these: protein: recombinant; tags: N-terminal GST; dsDNA, one strand shown. The method in brief: as §1

The next assay deals with T8, ETS2 (Homo sapiens, UniProt P15036 1-469).
T8 sequence: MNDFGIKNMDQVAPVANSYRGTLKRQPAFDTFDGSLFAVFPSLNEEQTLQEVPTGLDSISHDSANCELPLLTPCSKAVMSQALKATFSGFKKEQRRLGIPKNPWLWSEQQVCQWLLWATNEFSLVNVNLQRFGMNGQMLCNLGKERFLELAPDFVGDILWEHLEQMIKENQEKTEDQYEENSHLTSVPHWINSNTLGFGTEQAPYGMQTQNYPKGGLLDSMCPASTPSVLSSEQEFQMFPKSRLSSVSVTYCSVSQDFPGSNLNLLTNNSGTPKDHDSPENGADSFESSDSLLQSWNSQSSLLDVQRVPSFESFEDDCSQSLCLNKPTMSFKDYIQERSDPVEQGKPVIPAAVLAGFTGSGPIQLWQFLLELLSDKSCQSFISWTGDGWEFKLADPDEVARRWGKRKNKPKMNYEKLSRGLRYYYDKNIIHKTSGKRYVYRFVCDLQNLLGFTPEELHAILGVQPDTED
The conditions noted are these: protein: recombinant; tags: N-terminal GST; dsDNA, one strand shown. The method in brief:
as §1

The next assay addresses T9, SPDEF (Homo sapiens, UniProt O95238 1-335).
T9 sequence: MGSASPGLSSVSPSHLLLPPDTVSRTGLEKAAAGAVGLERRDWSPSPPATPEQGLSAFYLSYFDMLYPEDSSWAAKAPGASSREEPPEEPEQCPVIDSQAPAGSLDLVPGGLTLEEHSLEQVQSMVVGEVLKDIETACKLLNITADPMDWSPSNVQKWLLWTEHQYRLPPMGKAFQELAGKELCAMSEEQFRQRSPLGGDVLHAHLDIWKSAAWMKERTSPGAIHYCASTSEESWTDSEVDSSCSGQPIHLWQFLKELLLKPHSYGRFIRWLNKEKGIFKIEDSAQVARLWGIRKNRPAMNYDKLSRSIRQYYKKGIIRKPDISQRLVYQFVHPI
The conditions noted are these: protein: recombinant; tags: N-terminal GST; dsDNA, one strand shown. The method in brief: as §1

The target in another assay is T10, ETV7 (Homo sapiens, UniProt Q9Y603 1-341).
T10 sequence: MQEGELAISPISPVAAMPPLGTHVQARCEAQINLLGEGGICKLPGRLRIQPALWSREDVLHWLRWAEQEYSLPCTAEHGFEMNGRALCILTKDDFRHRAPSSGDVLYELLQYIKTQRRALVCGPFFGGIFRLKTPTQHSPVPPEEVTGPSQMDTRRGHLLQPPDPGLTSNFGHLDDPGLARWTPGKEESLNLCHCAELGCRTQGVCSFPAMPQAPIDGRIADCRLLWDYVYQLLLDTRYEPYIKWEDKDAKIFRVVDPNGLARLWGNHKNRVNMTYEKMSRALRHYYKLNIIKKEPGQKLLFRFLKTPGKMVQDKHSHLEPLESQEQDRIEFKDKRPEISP
The conditions noted are these: protein: recombinant; tags: N-terminal GST; dsDNA, one strand shown. The method in brief: as §1

For the next assay, the target named is T11, ELF5 (Homo sapiens, UniProt Q9UKW6-2 1-255).
T11 sequence: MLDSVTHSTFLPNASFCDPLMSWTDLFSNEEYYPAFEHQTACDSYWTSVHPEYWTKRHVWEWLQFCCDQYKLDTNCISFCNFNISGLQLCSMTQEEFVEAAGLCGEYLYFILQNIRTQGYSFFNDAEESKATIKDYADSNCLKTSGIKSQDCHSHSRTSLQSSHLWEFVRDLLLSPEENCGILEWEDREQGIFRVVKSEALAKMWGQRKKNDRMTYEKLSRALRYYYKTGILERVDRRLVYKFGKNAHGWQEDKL
The following applies: protein: recombinant; tags: N-terminal GST; dsDNA, one strand shown. The method in brief:
as §1

A further assay has as its target T12, ETV3 (Homo sapiens, UniProt P41162-2 1-143).
T12 sequence: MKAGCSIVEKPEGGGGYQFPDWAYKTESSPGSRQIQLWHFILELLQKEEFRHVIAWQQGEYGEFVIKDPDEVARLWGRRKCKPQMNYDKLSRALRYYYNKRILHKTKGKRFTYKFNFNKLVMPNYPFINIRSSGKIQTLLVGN
The following applies: protein: recombinant; tags: N-terminal GST; dsDNA, one strand shown. A digest of the protocol: as §1

The target of the next assay is ETV6 (Homo sapiens, UniProt P41212 1-452). The following applies: protein: recombinant; tags: N-terminal GST; dsDNA, one strand shown. The method in brief:
as §1

Sequence of ETV1 (P50549 whole entry): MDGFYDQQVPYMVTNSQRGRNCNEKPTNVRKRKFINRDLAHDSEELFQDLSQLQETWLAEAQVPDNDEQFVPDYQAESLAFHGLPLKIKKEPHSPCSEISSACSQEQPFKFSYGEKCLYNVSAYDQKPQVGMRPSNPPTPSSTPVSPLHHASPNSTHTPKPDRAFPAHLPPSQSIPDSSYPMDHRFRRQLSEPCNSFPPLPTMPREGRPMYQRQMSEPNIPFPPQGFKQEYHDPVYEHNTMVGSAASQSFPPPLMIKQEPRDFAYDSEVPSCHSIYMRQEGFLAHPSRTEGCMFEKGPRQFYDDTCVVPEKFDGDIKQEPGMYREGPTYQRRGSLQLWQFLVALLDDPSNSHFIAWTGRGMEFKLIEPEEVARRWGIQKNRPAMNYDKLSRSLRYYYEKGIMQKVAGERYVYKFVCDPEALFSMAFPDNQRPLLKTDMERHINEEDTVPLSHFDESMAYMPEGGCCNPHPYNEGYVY
Sequence of HSF1 (Q00613 whole entry): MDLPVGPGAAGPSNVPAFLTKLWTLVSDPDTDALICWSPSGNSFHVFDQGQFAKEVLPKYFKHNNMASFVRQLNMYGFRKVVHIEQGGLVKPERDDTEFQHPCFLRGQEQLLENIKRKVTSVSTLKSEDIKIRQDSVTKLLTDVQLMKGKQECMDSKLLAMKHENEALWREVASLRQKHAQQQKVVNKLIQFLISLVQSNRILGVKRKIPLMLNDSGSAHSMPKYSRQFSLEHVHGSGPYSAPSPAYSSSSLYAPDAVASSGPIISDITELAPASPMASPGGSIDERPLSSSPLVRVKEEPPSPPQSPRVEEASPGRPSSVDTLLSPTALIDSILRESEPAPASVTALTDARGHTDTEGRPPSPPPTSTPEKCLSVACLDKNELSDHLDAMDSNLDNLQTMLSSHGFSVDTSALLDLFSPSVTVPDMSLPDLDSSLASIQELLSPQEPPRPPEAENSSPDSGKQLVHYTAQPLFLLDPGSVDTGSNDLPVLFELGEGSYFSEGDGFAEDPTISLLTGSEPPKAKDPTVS
Sequence of ETV6 (P41212 whole entry): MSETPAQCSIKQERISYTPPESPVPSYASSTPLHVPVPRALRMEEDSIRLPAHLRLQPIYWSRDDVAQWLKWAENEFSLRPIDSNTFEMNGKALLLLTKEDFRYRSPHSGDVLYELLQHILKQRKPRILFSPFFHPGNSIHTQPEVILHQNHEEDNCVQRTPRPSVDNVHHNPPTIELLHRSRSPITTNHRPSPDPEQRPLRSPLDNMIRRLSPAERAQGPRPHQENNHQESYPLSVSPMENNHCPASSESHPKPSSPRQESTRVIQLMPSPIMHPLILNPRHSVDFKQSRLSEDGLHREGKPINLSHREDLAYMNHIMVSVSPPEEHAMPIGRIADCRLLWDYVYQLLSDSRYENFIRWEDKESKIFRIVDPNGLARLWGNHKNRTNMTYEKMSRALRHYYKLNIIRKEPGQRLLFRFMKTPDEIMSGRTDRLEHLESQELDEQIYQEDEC
Sequence of ELF4 (Q99607 whole entry): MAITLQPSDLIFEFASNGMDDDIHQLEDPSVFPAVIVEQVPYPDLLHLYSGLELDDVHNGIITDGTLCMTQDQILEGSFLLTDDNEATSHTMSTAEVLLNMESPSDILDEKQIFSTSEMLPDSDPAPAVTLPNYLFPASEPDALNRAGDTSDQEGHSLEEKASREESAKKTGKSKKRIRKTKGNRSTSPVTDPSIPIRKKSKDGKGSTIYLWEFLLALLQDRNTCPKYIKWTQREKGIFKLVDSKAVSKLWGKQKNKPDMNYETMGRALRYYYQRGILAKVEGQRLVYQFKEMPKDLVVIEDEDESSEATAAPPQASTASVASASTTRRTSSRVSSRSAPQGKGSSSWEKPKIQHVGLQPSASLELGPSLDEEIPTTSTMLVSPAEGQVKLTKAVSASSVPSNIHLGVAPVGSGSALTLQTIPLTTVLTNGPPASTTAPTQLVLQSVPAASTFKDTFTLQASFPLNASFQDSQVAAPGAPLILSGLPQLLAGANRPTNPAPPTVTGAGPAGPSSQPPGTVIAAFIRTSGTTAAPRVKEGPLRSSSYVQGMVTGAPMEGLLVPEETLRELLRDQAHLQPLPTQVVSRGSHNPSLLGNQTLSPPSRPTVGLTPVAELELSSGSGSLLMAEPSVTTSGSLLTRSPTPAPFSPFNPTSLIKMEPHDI
Sequence of ETV5 (P41161 whole entry): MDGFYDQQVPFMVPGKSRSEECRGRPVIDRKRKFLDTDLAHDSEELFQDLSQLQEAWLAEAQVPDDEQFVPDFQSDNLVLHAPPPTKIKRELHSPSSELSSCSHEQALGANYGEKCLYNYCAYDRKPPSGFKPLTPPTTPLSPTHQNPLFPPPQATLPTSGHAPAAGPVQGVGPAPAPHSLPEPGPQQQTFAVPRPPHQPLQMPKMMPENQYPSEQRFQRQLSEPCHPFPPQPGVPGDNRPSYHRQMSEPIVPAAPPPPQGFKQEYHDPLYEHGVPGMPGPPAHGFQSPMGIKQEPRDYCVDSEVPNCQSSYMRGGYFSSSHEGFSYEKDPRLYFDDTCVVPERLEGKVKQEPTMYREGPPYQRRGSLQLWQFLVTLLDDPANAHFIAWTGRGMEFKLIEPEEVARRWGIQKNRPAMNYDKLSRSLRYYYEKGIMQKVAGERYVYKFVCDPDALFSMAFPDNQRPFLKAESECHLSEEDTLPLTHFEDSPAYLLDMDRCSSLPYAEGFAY
Sequence of CRX (O43186 whole entry): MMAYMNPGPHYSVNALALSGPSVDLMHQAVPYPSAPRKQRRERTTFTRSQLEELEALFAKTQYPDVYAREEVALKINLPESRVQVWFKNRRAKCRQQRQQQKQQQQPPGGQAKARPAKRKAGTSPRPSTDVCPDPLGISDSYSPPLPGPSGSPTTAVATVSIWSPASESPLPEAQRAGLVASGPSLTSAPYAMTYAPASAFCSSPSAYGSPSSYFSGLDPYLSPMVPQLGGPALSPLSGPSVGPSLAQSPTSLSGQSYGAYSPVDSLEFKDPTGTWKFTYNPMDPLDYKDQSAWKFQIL

In the case of TTACAA, the binding signal in the assay with FEV was 1.12 fold enrichment (6-mer frequency, TF over GST control); with ETV5 it was 1.1 fold enrichment (6-mer frequency, TF over GST control); with HSF1, 1.31 fold enrichment (6-mer frequency, TF over GST control); in the assay with SPIC it was 1.12 fold enrichment (6-mer frequency, TF over GST control); with ELF4, 1.12 fold enrichment (6-mer frequency, TF over GST control); with ELK4, 1.24 fold enrichment (6-mer frequency, TF over GST control). Moreover, the binding signal was 1.09 fold enrichment (6-mer frequency, TF over GST control) with ETV2; 1.22 fold enrichment (6-mer frequency, TF over GST control) in the assay with ELF3; 1.77 fold enrichment (6-mer frequency, TF over GST control) with CRX; 1.18 fold enrichment (6-mer frequency, TF over GST control) in the assay with ETV1; 1.23 fold enrichment (6-mer frequency, TF over GST control) in the assay with ERF; 1.1 fold enrichment (6-mer frequency, TF over GST control) with ETV3L. Moreover, the binding signal with ETS2 is 1.16 fold enrichment (6-mer frequency, TF over GST control); with SPDEF, 1.22 fold enrichment (6-mer frequency, TF over GST control); in the assay with ETV7, 1.11 fold enrichment (6-mer frequency, TF over GST control); with ELF5, 1.17 fold enrichment (6-mer frequency, TF over GST control); in the assay with ETV3, 1.08 fold enrichment (6-mer frequency, TF over GST control); with ETV6, 1.09 fold enrichment (6-mer frequency, TF over GST control).

Source of the values: PMC7862700, “An all-to-all approach to the identification of sequence-specific readers for epigenetic DNA modifications on cytosine”.
